KCNQ2 enhance: potentiators of rat KCNQ2 potassium channel; CHO-K1 KCNQ2, FluxOR thallium flux fluorescence; active compounds read high; O88943; 310,000 tested, 0.54% active; B-score at 10 µM;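 active = fluorescence ratio B-score at least 3 SD of library B-scores, with initial fluorescence B-score within 3 of them, cut at about 5.3 in these data; same plate scores as AID 2156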;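 note: B-score of peak minus minimum over baseline fluorescence ratio after K+ and Tl+ stimulus; positive B-score means potentiation of KCNQ2 with more thallium influx and brighter signal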
KCNQ2 inh: inhibitors of rat KCNQ2 potassium channel | 310,000 tested, 1.1% active | B-score at 10 µM | CHO-K1 KCNQ2, FluxOR thallium flux, 20 min; active compounds read low | O88943;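 active = fluorescence ratio B-score at most minus 3 library SDs, with starting brightness B-score within 2 library SDs, cut at about -5.5 in these data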
Starred values were filed as active, the others as inactive; i = inactive; / = no result given. Only some compounds are listed: those with a hit (about 1.6% of all), similar ones and a draw of the others.

SMILES | KCNQ2 enhance | KCNQ2 inh
CCOC(=O)c1cccc(-n2c(-c3ccc(OC)cc3)nc3nc4ccccc4nc32)c1 | 0.24 | i
CN(C)c1nc(SCC(=O)Nc2ccccc2)nc(N2CCOCC2)n1 | 6.36* | i
Cc1cccc(CSc2nc3sc(C)c(C)c3c(=O)n2Cc2ccco2)c1 | 0.57 | i
COCCn1nnnc1C(c1cccs1)N1CCCC(C)C1 (stereo not given) | 1.02 | i
O=C1N[C@@H](Cc2cn(S(=O)(=O)c3ccccc3)c3ccccc23)C(=O)N[C@H]1Cc1ccccc1 | / | i
COC(=O)c1ccc(Cn2cnc3cnccc32)cc1 | / | i
Cc1ccsc1C(=O)N1CCCC(N2CCN(c3cccc(Cl)c3)CC2)C1 (stereo not given) | -7.12 | -7.12*
C/C(=N/Nc1nc(C)cc(-c2ccccc2)n1)c1ccco1 | 1.71 | i
CC(C)(C)c1cc(C(=S)N2CCCC2)cc(C(C)(C)C)c1O | / | i
Cc1onc(-c2c(Cl)cccc2Cl)c1C(=O)c1ccc(F)cc1 | 6.76* | i
CCC(C)(C(=O)NC1CCCCC1)N(C(=O)CNC(=O)c1ccccc1)c1c(C)n(C)n(-c2ccccc2)c1=O (stereo not given) | / | i
Cc1ccc(NC(=O)[C@H](Cc2c[nH]c3ccccc23)NC(=O)[C@@H]2Cc3ccccc3CN2)c(C)c1 | -6.7 | -6.7*
COc1ccc(NCc2nnc(SCC(=O)c3ccc(OC)cc3)o2)cc1 | 0.8 | i
COc1cccc(-n2c(SCC(N)=O)nc3ccccc3c2=O)c1 | 0.67 | i
CN1CCN(C(=O)c2cnn3c2NC(c2ccccc2)CC3C(F)(F)F)CC1 (stereo not given) | 1.55 | i
N/C(Cc1ccc(Cl)cc1Cl)=N\OC(=O)c1ccccc1 | 4.11 | i
Cc1cccc(OC(=O)Cn2c(C(F)(F)F)nc3ccccc32)c1 | 0.08 | i
COc1cc(OC)c(NC(=O)c2cncn2-c2ccc(F)cc2)cc1Cl | / | i
COc1ccc(F)cc1S(=O)(=O)N1CCC2(CC1)OCCN2S(=O)(=O)c1cccs1 | 0.02 | i
CC(=O)Oc1c(-c2ccco2)oc2ccccc2c1=O | 5.91* | i
CC(C)c1ccc(OCc2ccc(C(=O)N3CCN(c4ccccn4)CC3)cc2)cc1 | -7.5 | -7.5*
COc1ccc(C(C(=O)NC2CCCC2)N(C(=O)c2snc(-c3ccc(F)cc3)c2N)c2ccc(OC)cc2)cc1 (stereo not given) | -5.67 | -5.67*
COc1cc(C=O)ccc1OCC(=O)Nc1cccc(S(=O)(=O)N(C)c2ccccc2)c1 | -8.29 | -8.29*
CCc1cc2cc(C(=O)N3CCN(Cc4ccccc4)CC3)sc2s1 | -5.76 | -5.76*
Cc1ccc(C(=O)N2CCC3(CC2)Oc2ccc(Cl)cc2C(=O)C32CC(c3cccnc3)=NO2)s1 (stereo not given) | / | i
SMILES | KCNQ2 enhance | KCNQ2 inh
COC(=O)c1cc(-c2ccc3c(c2)OCO3)nc2ccccc12 | 0.09 | i
CCOC(=O)CCC(=O)Nc1ccc([N+](=O)[O-])cc1C | 0.17 | i
CC(C)n1c(O)c(N=NC(=O)Cc2csc(N3CCOCC3)n2)c2ccccc21 | / | i
NNC(=S)Nc1c(F)cc(F)cc1Br | / | i
CCC(C(=O)OCC(=O)NC(=O)c1ccccc1)c1ccccc1 (stereo not given) | / | i
CCCc1nc(SCC(=O)N2CCN(c3ccccc3)CC2)c2c(=O)n(C)c(=O)n(C)c2n1 | 2.87 | i
OC(CNCc1ccc(F)cc1)(c1ccc(F)cc1)c1ccc(F)cc1 | / | i
COc1ccc(S(=O)(=O)N2CCCC(C(=O)N3CCN(C)CC3)C2)cc1Cl (stereo not given) | / | i
NS(=O)(=O)c1ccc(NC(=O)CN2CCc3ccccc3C2)cc1 | / | i
COc1cc(OC)c(NC(=O)CCCNC(=O)Cn2cnc3sc(C)c(C)c3c2=O)cc1Cl | 0.13 | i
CSc1ccc(CN(C)C(=O)C(Cc2ccccc2)NC(=O)c2ccccc2)cc1 (stereo not given) | -5.54 | -5.54*
CCCCOC(=O)c1ccc(NC(=S)NC(=O)c2c(Cl)cnn2CC)cc1 | 5.25 | i
CCOc1ccc2nc(N3C(=O)/C(=C/c4ccccc4)NC3=S)sc2c1 | 20.5* | i
COCCNC(=O)C1(C(F)(F)F)CC(CCCO)CCCO1 (stereo not given) | / | i
CCc1ccc(C(C)NC(=S)NCc2ccc(F)cc2)cc1 (stereo not given) | 4.58 | i
CC(=O)NC(Cc1cccc(F)c1)C(=O)NC1CCN(C(=O)Nc2ccc(C)cc2)CC1 (stereo not given) | 1.14 | i
CN(CCCN1c2ccccc2CCc2ccccc21)CC(=O)c1ccc(Cl)cc1 | / | i
CCOc1ccc(N(CC(=O)N2CCc3ccccc32)S(=O)(=O)c2c(C)noc2C)cc1 | / | i
Cn1nc(C(=O)NC2CCCCC2)c2c1-c1ccccc1SC2 | / | i
COc1ccc(Cl)cc1C(=O)NCCN(C)C | 0.4 | i
COc1ccc(S(=O)(=O)N2CCCC2)cc1OC | 0.02 | i
CCCCCCN1CC(=O)N2Cc3[nH]c4ccccc4c3C[C@H]2C1=O | -6.93 | -6.93*
CCN(CC)C(=S)SCC(=O)NC12CC3CC(CC(C3)C1)C2 | 8.78* | i
CCc1cccc(CC)c1NC(=O)c1ccccc1CCc1ccccc1 | -6.1 | -6.1*
Nc1nnc(SCC(=O)c2ccccc2)s1 | 0.86 | i
SMILES | KCNQ2 enhance | KCNQ2 inh
N#C/C(=C/c1ccc(N2CCCCC2)o1)c1cccc(F)c1 | / | i
Clc1ccc(OCCOCCN2CCc3ccccc3C2)c(Cl)c1 | / | i
C[C@@H]1CC=C[C@H]2[C@H]1C(=O)N(Cc1ccccc1)[C@H]2c1ccc(-c2ccoc2)cc1F | -6.93 | -6.93*
CC(C)c1ccc(CN(C(=O)/C=C/c2ccco2)C2CCS(=O)(=O)C2)cc1 (stereo not given) | 0.25 | i
Cc1ccccc1/C(N)=N/OC(=O)N1c2ccccc2Sc2ccccc21 | -5.84 | -5.84*
CCc1ccc(Nc2n[n+](-c3ccccc3)c(-c3c(Cl)cccc3Cl)s2)cc1 | / | i
CC(C)OCCCNC(=O)C(=O)N/N=C/c1ccc(OCc2ccccc2)cc1 | / | i
NNC(=S)NC1CCCCCCCCCCC1 | -6.88 | -6.88*
Cc1ccc(S(=O)(=O)NCc2csc(-c3cccs3)n2)cc1 | / | i
COCCSc1ccccc1C(=O)Nc1nnc(COC)s1 | / | i
CCCNC(=O)Cc1ccsc1 | -7.8 | -7.8*
CCOc1cc(CNc2ccc(O)cc2)cc(Br)c1OCc1ccccc1F | / | i
Cc1cccc(-n2c(SCC(N)=O)nc3c(c2=O)C2(CCCC2)Cc2ccccc2-3)c1 | -6.76 | -6.76*
O=[N+]([O-])c1ccc(NCCCNS(=O)(=O)c2ccccc2)c(Cl)c1 | 0.52 | i
O=C(N/N=C\c1ccco1)Nc1cccc(Cl)c1 | 5.95* | i
COc1ccccc1Nc1nc(N)nc(CN2CCCCC2)n1 | / | i
CCOC(=O)c1c(C)nc2c(c1-c1cc(OC)ccc1OC)C(=O)c1ccccc1-2 | 0.12 | i
Cc1ccc(CS(=O)Cc2ccc(C(=O)NCc3ccc(OC(C)C)cc3)o2)cc1 (stereo not given) | / | i
Cc1ccc(C)c(OCc2nc3ccccc3[nH]2)c1 | / | i
CC1(C)CC(NC(=O)c2cc(COc3cccc(C(F)(F)F)c3)on2)CCO1 (stereo not given) | 0.85 | i
S=c1nc[nH]c2c1sc1nc(-c3ccccc3)c3c(c12)CCCC3 | 15.7* | i

Compound activity: PubChem, Johns Hopkins Ion Channel Center
